SARS PLpro yeast = SARS-CoV PLP inhibition in yeast. 330,000 compounds, 0.19% hits. S. cerevisiae expressing SARS-CoV PLpro, growth rescue. Potency, µM (series often up to 32.9 µM), hits mostly activators; calls by dose curve; further: nearly all actives have a fitted effect of over 55% in size
CHX counter = affects cycloheximide protein synthesis inhibition readout, counter-screen; cell reporter, cycloheximide protein synthesis inhibition counterscreen; max response, %; 300,000 compounds, 12% hits; in the data active means max response mostly above about 13%, no sharp cut-off; inactive means mostly below about 14%; further: read at 38.3 µM for the half of the compounds with a filed dose
Shiga toxin inh = blocks Shiga toxin action in Vero cells. inhibition, % at 38.7 µM. Vero cells, Shiga toxin protein synthesis inhibition reporter. 290,000 compounds, 9.2% hits. AID 2315; in the data active means inhibition mostly above about 28%, no sharp cut-off; inactive means mostly below about 43%
Pf growth 96h = P. falciparum growth inhibition at 96 hours; P. falciparum luciferase reporter growth, 96 h; Potency, µM (top dose mostly 28.7 µM), actives largely listed as inhibitors; 320,000 compounds, 6.9% hits; AID 504834
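Luminescence readout: decreased luciferase signal marks inhibited growth of reporter-expressing P. falciparum in infected red cells (2% hematocrit, 0.05% parasitemia final), exposed to compound two generations (96 h, 37 C, 5% CO2).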
AMA1 RON2 block = disrupts binding of P. falciparum AMA1 to RON2; 360,000 compounds, 0.2% hits; AID 720542; Potency, µM (series often up to 58.2 µM), hits mostly inhibitors; AlphaScreen AMA1-biotinylated RON2 peptide binding; further: nearly all actives have a fitted effect of over 45% in size
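AMA1 (3D7) with his tag at 25 nM final met compounds first, then biotinylated RON2 peptide at 25 nM; detection used donor plus acceptor beads, 10 µg/mL apiece, read by AlphaScreen after 30 min at room temperature.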
Pf growth 48h = inhibits P. falciparum growth in the first generation, 48 h; P. falciparum luciferase growth in erythrocytes, 48 h; Potency, µM (top dose mostly 28.7 µM), hits mostly inhibitors; 310,000 compounds, 5.9% hits; AID 504832
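Luciferase-expressing parasites in RBCs, 2% Hct / 0.1% parasitemia final; RPMI 1640 + 0.5% Albumax; 37 C, 5% CO2, one generation; luminescence read-out, lower signal = inhibition.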
Each line names hits and unclear results; the compound was inactive in the other large screens. Most compounds without a hit are left out; they make up all but 19% or so of the library. Unless noted, the call rests on the fitted dose curve; in most records, active means well fitted curve in the direction sought with a large enough effect; inconclusive means small, poorly fitted or top-dose-only effect, or another doubt; inactive means no such curve, though single readings can be large; an effect the other way counts as inactive or inconclusive.

N#Cc1ccc(Oc2c(Cl)cncc2Cl)cc1	none
COc1cc(/C=N/NC(=O)c2cccc(C(=O)N/N=C/c3ccc(O)c(OC)c3)n2)ccc1O	none
COc1ccccc1N1CCN(C/C=C/c2ccc(N(C)C)cc2)CC1	Pf growth 96h inconclusive, Pf growth 48h inconclusive (no result: AMA1 RON2 block)
Cc1ccc(CNCCc2ccccc2F)cc1	CHX counter 13.6
O=[N+]([O-])c1ccc(N2CCCC2)cc1NC(c1ccccc1)c1ccccc1	Pf growth 96h inconclusive, Pf growth 48h inconclusive
CC(C)(C)c1cnnn1-c1ccc(/C=N/Nc2ccc([N+](=O)[O-])cc2)cc1	SARS PLpro yeast inconclusive, Pf growth 48h 11.7µM
CCN(CC)CCNC(=O)CCCCn1c(=S)[nH]c2c([nH]c3ccc(OC)cc32)c1=O	Pf growth 96h inconclusive, Pf growth 48h 9.3µM
COc1ccc(Br)cc1/C=N/NC(=O)c1ccco1	none
Cc1c(C(=O)NCc2ccc([N+](=O)[O-])cc2)sc(=O)n1Cc1ccc(-c2ccccc2)cc1	none (no result: SARS PLpro yeast, CHX counter, Shiga toxin inh, Pf growth 96h, Pf growth 48h)
Cc1cccc2c(SCC(N)=O)nc(-c3ccccc3)nc12	none
CC(=O)Nc1csc2ccccc12	none
COc1cccc2cc(-c3nc4ccccc4[nH]3)c(=O)oc12	CHX counter 32 (no result: Shiga toxin inh)
Nc1nc(Nc2ccccc2F)nc(N2CCCC2)c1[N+](=O)[O-]	CHX counter 51, Shiga toxin inh 107
CC(C)(C)NC(=O)CN(CCc1ccccc1)C(=O)c1csnn1	Pf growth 96h inconclusive
CC(C)=CC(=O)Nc1ccc(Cl)cc1	CHX counter 54, Shiga toxin inh 55, Pf growth 96h inconclusive
C/C(=N\N1CCN(c2ccccc2)CC1)c1ccc(O)cc1	CHX counter 24, Shiga toxin inh 45
CCC1Oc2ccc(C)cc2N(CC(=O)N(Cc2cccnc2)Cc2cccc(F)c2)C1=O (configuration not stated)	Pf growth 48h 11.7µM
O=Cc1ccc(OCCCOc2cccc3cccnc23)cc1	none
O=C(Nc1ccc(F)cc1F)Nc1sccc1-c1nc2ccccc2s1	Pf growth 96h inconclusive, Pf growth 48h inconclusive
CC1CCCCC1NC(=O)C1CCN(c2c3c(nc4ncnn24)CCC3)CC1 (configuration not stated)	SARS PLpro yeast inconclusive, Pf growth 48h 9.28µM
CCOc1ccc(-n2nnc3c(=O)n(CC(=O)c4ccccc4)cnc32)cc1	none
Cc1ccn2cc(-c3cccc(S(=O)(=O)N4CC(C)OC(C)C4)c3)nc2c1 (configuration not stated)	Pf growth 96h inconclusive, Pf growth 48h inconclusive
COc1ccc(-c2coc3cc(OC(C)=O)c(OC)cc3c2=O)cc1	none (no result: CHX counter, Shiga toxin inh, Pf growth 96h, Pf growth 48h)
CCOc1ccccc1NC(=O)CSc1nnc(Cc2cccn2C)n1-c1ccc(F)cc1	Pf growth 48h 5.9µM
O/N=C/c1ccc2cccc(OCc3ccccc3)c2n1	none
Cc1cccc(C(C)C)c1-n1nnnc1-c1ccccc1	Pf growth 48h 10.4µM
CN(C(=O)COc1ccc(Cl)cc1Br)C1CCCCC1	CHX counter 45, Shiga toxin inh 72
CC(C)CC(=O)Nc1nnc(S(=O)(=O)N(C)Cc2ccco2)s1	none
CN(C)S(=O)(=O)c1ccc(N2CCCC2)c(C(=O)N2CCN(S(=O)(=O)c3ccc(F)c(F)c3)CC2)c1	none (no result: SARS PLpro yeast, CHX counter, Shiga toxin inh, Pf growth 96h, Pf growth 48h)
CN(C)/C=C/C(=O)c1ccc(Cl)cc1Cl	none
Cc1ccccc1Oc1cc(NC(=O)CCCn2nc(C)c([N+](=O)[O-])c2C)cc([N+](=O)[O-])c1	Pf growth 96h 14.7µM, Pf growth 48h inconclusive
Cc1ccc(NC(=O)c2ccccc2F)nc1	CHX counter 43, Shiga toxin inh 66 (no result: Pf growth 96h)
CCN(CC)c1ccc(/C=N/N2CC(=O)NC2=S)cc1	Pf growth 96h 3.7µM, Pf growth 48h inconclusive (no result: CHX counter, Shiga toxin inh)
NS(=O)(=O)c1ccc(NC(=O)CN2CCCc3ccccc32)cc1	none
Cc1cccc(NC(=S)N2CCC(N(C)CC3CCCO3)CC2)c1 (configuration not stated)	Pf growth 96h inconclusive
Oc1ccc2ccccc2c1CN1CC2CCC(CC2)C1	none (no result: SARS PLpro yeast, CHX counter, Shiga toxin inh, Pf growth 96h, Pf growth 48h)
Fc1cccc(/C=N/NC(=S)Nc2ccccc2Cl)c1	CHX counter 36
Cc1sc(NC(=O)CN(Cc2ccc(F)cc2)C(=O)C(C)(C)C)c(C(N)=O)c1C	Pf growth 96h 7.4µM
Cc1nnc(SCC(=O)NCc2ccccc2F)c2nn(-c3ccc(Cl)cc3)c(C)c12	none (no result: SARS PLpro yeast, Pf growth 96h, AMA1 RON2 block, Pf growth 48h)
c1ccc2nc3c(nc2c1)OCC1CCCCN31 (configuration not stated)	CHX counter 53.5, Shiga toxin inh 107.9
O=C(NNc1c(Cl)cccc1Cl)c1c(F)cccc1Cl	Pf growth 96h inconclusive
Nc1nnc(SCCOc2ccccc2)s1	CHX counter 16.6, Shiga toxin inh 26.6, Pf growth 96h inconclusive
CC(C)C(c1nnnn1Cc1ccc(F)cc1)N1CCN(C(=O)c2ccco2)CC1 (configuration not stated)	Pf growth 96h 13µM, Pf growth 48h inconclusive
COc1ccc(C(CNC(=O)c2ccc(S(=O)(=O)Nc3ccc(F)cc3)cc2)N(C)C)cc1 (configuration not stated)	Pf growth 96h inconclusive, Pf growth 48h inconclusive
COc1ccc(CCNC(=O)c2cccc(S(=O)(=O)N3CCOCC3)c2)cc1OC	Pf growth 96h inconclusive, Pf growth 48h inconclusive (no result: CHX counter, Shiga toxin inh)
O=C(c1n[nH]c2ccccc12)N1CCCCC1	none
O=C(Nc1ccc2c(c1)OCCO2)C(=O)NC1CC1	CHX counter 29, Shiga toxin inh 80
COc1cc(SC)ccc1C(=O)Nc1ccc(Br)cn1	CHX counter 31, Shiga toxin inh 76
COc1ccc(NC2=NCC(Cc3ccc(Br)cc3)S2)cc1 (configuration not stated)	Pf growth 96h inconclusive, AMA1 RON2 block 18µM, Pf growth 48h inconclusive
Cc1cccc(-c2nc3c(c(SCC(=O)N4CCCC4)n2)COC(C)(C)C3)c1	Pf growth 96h inconclusive
CCOc1ccccc1NC(=O)Nc1ccc2c(c1)CCC2	CHX counter 38.8, Shiga toxin inh 53.5, Pf growth 96h inconclusive
CC(C)c1csc(CN2CCN(Cc3ccc(F)cc3)C(CCO)C2)n1 (configuration not stated)	Pf growth 48h inconclusive
COc1ccc(CNC(=O)CSc2nc3[nH]ncc3c(=O)n2-c2ccccc2Br)cc1	Pf growth 96h inconclusive, Pf growth 48h inconclusive (no result: AMA1 RON2 block)
CCOC(=O)c1oc2nc3c(cc2c1N)CCCC3	CHX counter 50, Shiga toxin inh 77, Pf growth 96h 12µM
CCCC1=Nc2cc(C(=O)NCCN3CCOCC3)ccc2Sc2ccc(C)cc21	Pf growth 48h inconclusive
O=C(O)C1CCCCC1C(=O)Nc1ccc2c(c1)OCCO2 (configuration not stated)	CHX counter 34, Shiga toxin inh 102
CS(=O)(=O)c1cccc(NC(=O)c2ccc(Cl)c(Cl)c2)c1	Shiga toxin inh 54, Pf growth 96h inconclusive
Cc1cc(C)c2[nH]c(=O)c(C(c3nnnn3C(C)(C)C)N3CCN(C(=O)c4ccco4)CC3)cc2c1 (configuration not stated)	Pf growth 48h inconclusive (no result: Pf growth 96h)

Screening results as filed in PubChem BioAssay.
